Reference: the supplement of paper PMC12340641
Counter-ions that a name gives are not always drawn.

Assays:
[1] = target: IKZF1 (dCK*-IKZF1 fusion in HEK293FT) (UniProt Q13422); assay: inhibition of IKZF1 HTRF signal (DMSO = 0%, pomalidomide 10 uM = 100%); higher = lower IKZF1 protein level; details: compound concentration: 5 uM, overnight (~20 h)
Outline: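 HEK293FT cells stably expressing a dCK*-IKZF1 fusion (2000/well, 384-well) were treated overnight at 37 °C with 5 μM compound in single wells. They were then lysed 30 min at room temperature, and lysate was incubated overnight with a commercial HTRF total-IKZF1 antibody kit. The time-resolved FRET ratio (665/620 nm) was background-subtracted. Percent inhibition of IKZF1 signal was normalised per plate to vehicle (0%) and a reference degrader (100%).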

[2] = system: HEK293FT dCK*-only; assay: relative growth in counter assay (no AraC = 100%, AraC + DMSO = 0%); higher = more growth rescue independent of IKZF1; details: compound concentration: 5 uM; AraC concentration: 0.3 uM; overnight pretreatment + 4 days AraC
Outline: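 In 384-well plates, 300 HEK293FT cells per well expressing an engineered kinase construct alone got 5 μM compound 2 h after seeding. After overnight at 37 °C, 0.3 μM nucleoside suicide substrate plus medium was applied for 4 days. Counting of Hoechst 33342-stained nuclei by imaging on day 5 was normalised per plate, with 100% for no-substrate wells and 0% for substrate plus vehicle.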

[3] = system: HEK293FT dCK*-IKZF1; assay: relative growth recovery (pomalidomide 10 uM = 100%, DMSO = 0%); higher = more growth rescue (IKZF1 fusion degradation); details: compound concentration: 5 uM; AraC concentration: 0.3 uM; overnight pretreatment + 4 days AraC
Outline: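 HEK293FT cells stably expressing an engineered deoxycytidine kinase–IKZF1 fusion were seeded at 300 per well in 384-well plates and given 5 μM compound 2 h later. After overnight incubation at 37 °C, a nucleoside suicide substrate at 0.3 μM was added with medium for 4 days, and on day 5 Hoechst 33342-stained nuclei were counted by whole-well imaging. Growth recovery was normalised per plate between a reference degrader and vehicle, set to 100% and 0% respectively, and the values are means of duplicates run on different days.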

IKZF1 (dCK*-IKZF1 fusion in HEK293FT), sequence (Q13422 whole entry, looked up, the tested form may be a part): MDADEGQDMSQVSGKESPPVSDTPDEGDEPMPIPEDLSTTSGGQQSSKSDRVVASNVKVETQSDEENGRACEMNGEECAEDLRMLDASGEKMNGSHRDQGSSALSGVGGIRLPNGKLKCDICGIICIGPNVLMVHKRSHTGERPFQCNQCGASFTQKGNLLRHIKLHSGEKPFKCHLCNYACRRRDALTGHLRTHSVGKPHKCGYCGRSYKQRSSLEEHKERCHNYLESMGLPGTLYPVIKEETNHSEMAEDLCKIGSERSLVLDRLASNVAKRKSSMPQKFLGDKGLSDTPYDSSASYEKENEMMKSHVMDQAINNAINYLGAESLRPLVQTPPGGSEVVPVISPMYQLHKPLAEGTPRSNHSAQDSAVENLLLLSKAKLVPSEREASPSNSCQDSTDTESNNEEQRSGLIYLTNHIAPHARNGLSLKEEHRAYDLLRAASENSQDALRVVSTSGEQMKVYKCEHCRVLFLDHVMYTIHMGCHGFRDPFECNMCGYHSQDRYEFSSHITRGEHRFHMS

SMILES | inhibition of IKZF1 HTRF signal [1] | relative growth in counter assay [2] | relative growth recovery [3]
CC(C)/N=c1\cc2n(-c3ccc(Cl)cc3)c3ccccc3nc-2cc1Nc1ccc(Cl)cc1 | 16.2% | -8.1% | 0.915%
COc1ccc(-c2nc3cc(C4=NNC(=O)CC4C)ccc3[nH]2)cc1 (configuration not stated) [Pimobendan (Vetmedin)] | -8.62% | -0.97% | -0.495%
COc1ccccc1NC(=O)OCC1CCN(C(=O)OC(C)(C)C)CC1 | -21.9% | -0.54% | 0.27%
CCN(CC)CCCC(C)Nc1ccnc2cc(Cl)ccc12 (configuration not stated) | -24.3% | -29.9% | -9.51%
CC[C@]1(O)C[C@@H]2C[N@@](CCc3c([nH]c4ccccc34)[C@@](C(=O)OC)(c3cc4c(cc3OC)N(C)[C@H]3[C@@](O)(C(=O)OC)[C@H](OC(C)=O)[C@]5(CC)C=CCN6CC[C@]43[C@@H]65)C2)C1.O=S(=O)(O)O [Vinblastine (sulfate)] | -4.41% | -34.3% | -11.4%
CN(C)c1ccc2nc3ccc(N(C)C)cc3[s+]c2c1 | 56.3% | -29.4% | -11.5%
ClC1=CC=CC(NC2=C3C(N(C(C)C)C=N3)=NC(N[C@H]([C@@H](C)C)CO)=N2)=C1 [purvalanol-a] | -35.2% | 2.99% | -1.66%
CCc1nc(N)nc(N)c1-c1ccc(Cl)cc1 | 18% | 3.95% | -0.245%
COc1cc([C@@H]2c3cc4c(cc3C(O[C@@H]3O[C@@H]5CO[C@@H](c6cccs6)OC5[C@H](O)[C@H]3O)C3COC(=O)[C@@H]32)OCO4)cc(OC)c1O (some centres not stated) | 16.8% | -34.5% | -13.1%
Cc1ccc(S(=O)(=O)NC(=O)NN2CC3CCCC3C2)cc1 (configuration not stated) | -29.9% | 3.82% | 1.34%
COCCOC(=O)C1=C(C)NC(C)=C(C(=O)OC/C=C/c2ccccc2)C1c1cccc([N+](=O)[O-])c1 (configuration not stated) [cilnidipine] | -8.24% | -4.05% | -0.035%
CCN(CC)c1ccc(C(=C2C=CC(=[N+](CC)CC)C=C2)c2ccccc2)cc1 [Brilliant Green] | 79.8% | -35% | -14.4%
CO[C@H]1O[C@@H]2O[C@@]3(C)CC[C@H]4[C@H](C)CC[C@@H]([C@H]1C)[C@@]24OO3 [Artemether] | -26.4% | -14.4% | -5.75%
C[C@H]1COC2=C1C(=O)C(=O)c1c2ccc2c1CCCC2(C)C [Cryptotanshinone] | -30.9% | 0.04% | -0.045%
COC(=O)Nc1ccc(-c2nc(N3CCOCC3)c3cnn(C4CCN(C(=O)OC)CC4)c3n2)cc1 | 8.25% | -9.33% | -2.33%
CCCCC1C(=O)N(c2ccccc2)N(c2ccc(O)cc2)C1=O (configuration not stated) | -36.3% | -34.9% | -12.7%
Cc1coc2c1C(=O)C(=O)c1c-2ccc2c1CCCC2(C)C [Tanshinone IIA (Tanshinone B)] | 18.3% | 5.29% | 0.345%
Nc1ccc(-c2ccc3ncc4ccc(=O)n(-c5cccc(C(F)(F)F)c5)c4c3c2)cn1 [torin-2] | 66.5% | -34.6% | -12.2%
Cc1cc(C)nc(NS(=O)(=O)c2ccc(NC(=S)NC(=O)COc3ccc(Br)cc3Cl)cc2)n1 | -36.5% | 0.75% | 1.03%
CCOc1ccc2nc3cc(N)ccc3c(N)c2c1 | -16.3% | -23.6% | -6.36%
OC1=C(C[C@]([C@](CO)=O)(O)C[C@@H]4O[C@@]5([H])C[C@H](N)[C@H](O)[C@H](C)O5)C4=C(O)C3=C1C(C2=CC=CC(OC)=C2C3=O)=O [doxorubicin] | -9.64% | -35.2% | -13.8%
COC(=O)Nc1ccc(-c2nc(N3CCOCC3)c3cnn(C4CCN(Cc5cccnc5)CC4)c3n2)cc1 | -7.75% | -33% | -12.9%
COc1cccc2c(O)c3c(O)c4c(c(O)c3c(O)c12)=C(O[C@H]1C[C@H](N)[C@H](O)[C@H](C)O1)C[C@](O)(C(C)=O)C=4 [Daunorubicin HCl] | 56.3% | -34.8% | -13.9%
Cc1nc(-c2cccnc2)sc1C(=O)Nc1ccccc1-c1cn2c(CN3CCOCC3)csc2n1 | 6.43% | -2.87% | -0.27%
